The values below come from PubChem BioAssay.

Activity calls are given as the source filed them. Unless noted, how the calls were made is not given here.
Further: test concentration not given here.

The first assay can be described thus: P. aeruginosa biofilm formation inhibitors, primary screen, strain PAO1, LB-PBS medium, absorbance 600 nm (AID 1176). The settings on record: P. aeruginosa PAO1 growth/biofilm, A600, 12 h; higher = more signal.
For the compound `COc1ccc([Si](C)(C)[C@@H]2[C@@H](CC(=O)N3Cc4ccccc4C[C@H]3CO)O[C@]3(C(=O)N(Cc4ccc(N5CCC5=O)cc4)c4ccccc43)[C@H]2C)cc1`, the z-score is 1.45 (inactive).

On to `Cc1ccc(S[C@]2(C(=O)NC(C)C)CC(=O)N(Cc3ccccc3Cl)[C@@H]2c2ccc(CO)cc2)cc1`, for which the z-score is 1.52 (inactive). `CCOC(=O)C[C@H]1[C@H](OC(=O)c2ccc(-c3ccccc3)cc2)[C@@H](NC(=O)CC(C)C)c2cc(OCCCO)ccc2N1C(=O)c1ccccc1`: the z-score is 0.951 (inactive). In the case of `C=C(C(=O)CC[C@H](OC(=O)c1ccccc1-c1ccccc1C(=O)O)c1ccccc1OCCO)C(C)C`, the z-score is 0.108 (inactive). In the case of `COCCOC(=O)N1C(=O)[C@@]2(c3cc(C#CC4=CCCCC4)ccc31)[C@H](c1ccc(O)cc1)N1[C@H](c3ccccc3)[C@H](c3ccccc3)OC(=O)[C@H]1[C@@H]2C(=O)NC[C@H](O)c1ccccc1`, the z-score was 1.29 (inactive). Consider `NC(=O)[C@H]1[C@@H]2C(=O)O[C@@H](c3ccccc3)[C@@H](c3ccccc3)N2[C@@H](c2ccc(O)cc2)[C@]12C(=O)Nc1ccc(C#CC3=CCCCC3)cc12`, for which the z-score was -0.144 (inactive). Turning to `CC1CC/C=C\[C@H]2OC34C=CCN(C(C)(C)C)C(=O)[C@H]3N(C(CO)C(C)C)C(=O)[C@@H]4C2C(=O)O1` (stereo not given in full), the z-score was 0.0251 (inactive). Consider `O=C(NCCN1CCOCC1)[C@@H]1c2ccccc2C(=O)N(Cc2ccccc2)[C@H]1c1ccc(CO)cc1`, for which the z-score is -0.838 (inactive). Regarding `CC(C)CCC[C@@H](C)[C@H]1CC[C@@]2(C)C3=C(CC[C@]12C)[C@@]1(C)CC[C@H](OC(=O)c2ccccc2)C(C)(C)C1CC3` (stereo not given in full), the z-score was 0.968 (inactive).

Regarding `C[C@]1(C(=O)O)c2ccccc2C(=O)N(Cc2ccc(OC(F)(F)F)cc2)[C@H]1c1ccc(CO)cc1`, the z-score is 0.0993 (inactive). With `C=CCNC(=O)[C@H]1[C@@H]2C(=O)O[C@@H](c3ccccc3)[C@@H](c3ccccc3)N2[C@@H](c2ccc(O)cc2)[C@]12C(=O)N(C(=O)OCCOC)c1ccc(C#CCC(C(=O)OC)C(=O)OC)cc12`, the z-score is 2.17 (inactive).

Regarding `CCCNC(=O)[C@@]1(Sc2ccc(C)cc2)CC(=O)N(C(C)C)[C@@H]1c1ccc(CO)cc1I`, the z-score is 0.0714 (inactive). On to `COc1ccc([Si](C)(C)[C@H]2[C@H](CCO)O[C@@]3(C(=O)N(Cc4ccccc4)c4ccc(N5CCOC5=O)cc43)[C@@H]2C)cc1`, for which the z-score was 2.41 (inactive).

Consider `C=CC1c2cc(O)c(OC)cc2CCN1Cc1ccc([N+](=O)[O-])o1` (stereo not given), for which the z-score was -1.03 (inactive). Consider `CCCCC(=O)N(CCN1CCOCC1)[C@@H]1CC(C(=O)NCCO)=C[C@H](Oc2c(I)cc(CO)cc2OC)[C@H]1O`, for which the z-score was 0.118 (inactive).

For the compound `C=C[C@@H](C)[C@@H](OC(=O)Nc1ccc(SC)cc1)c1ccc(OCCO)cc1`, the z-score is 0.119 (inactive). Regarding `CC(C)C[C@@H]1NC(=O)CNC(=O)[C@@]23C(=O)N[C@@H](Cc4ccccc4)C2[C@H](C)[C@@]2(C)O[C@H]2C3/C=C/C/C=C\CNC1=O` (stereo not given in full), the z-score was 1.31 (inactive). Same read-out and setting: to `Cc1c(NC(=O)/C(C#N)=C/c2ccccc2Cl)c(=O)n(-c2ccccc2)n1C` belongs 0.543 (inactive). Same read-out and setting: to `COCCCNC(=O)[C@@]1(c2ccc([N+](=O)[O-])cc2)CC(=O)N(C(C)C)[C@@H]1c1ccc(CO)cc1` belongs 0.0561 (inactive); to `C=CCC(OC(C)=O)[C@@H]1[C@@H](N(Cc2cccc3ccccc23)C(=O)c2cccc3ccccc23)c2cc(OCCCO)ccc2N1C(=O)c1ccc2ccccc2c1` (stereo not given in full), -1.44 (inactive); to `CC(C)C[C@@H]1NC(=O)[C@H]2C[C@@H](C(=O)NCCCCCN)[C@@H](c3cccc(OCCO)c3)N2C1=O`, -0.0491 (inactive). Consider `COC(=O)[C@@]1(Cc2ccccc2)[C@H]2c3cc(C(=O)N4CCCC4)n(CCSCCO)c3C[C@H]2CN1C(=O)c1ccccc1`, for which the z-score is 0.824 (inactive). `CCOC(=O)C1=C[C@@H](C(C)(C)C)N(S(=O)(=O)c2ccc(C)cc2)[C@H]1c1ccccc1`: the z-score is 0.0083 (inactive). `C=CCN1C(=O)[C@]2(O[C@H](CCO)[C@@H]([Si](C)(C)c3ccc(OC)cc3)[C@@H]2C)c2cc(NC(=O)c3ccc(OC)cc3)ccc21`: the z-score is 1.98 (inactive). The same measure, in the same setting: in the case of `COCCOC(=O)N1C(=O)[C@@]2(c3cc(C#Cc4ccc(OC)cc4)ccc31)[C@H](C(=O)NC[C@H](O)c1ccccc1)[C@H]1C(=O)O[C@H](c3ccccc3)[C@H](c3ccccc3)N1[C@@H]2c1ccc(OCCO)cc1` it was 1.93 (inactive).

`CCc1cccc(NC(=O)O[C@H]2[C@H](OC(=O)Nc3ccccc3)[C@H](OC(=O)Nc3ccccc3)[C@@H](OC)O[C@@H]2CO)c1`: the z-score is 1.78 (inactive).

Another assay in a line: S. cerevisiae RM11-1a growth modifiers, primary screen, strain RM11-1a, OD600, basal, 24 h (AID 1177).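 Further: cultures grown under basal conditions with no added stressor.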 The settings on record: OD600, 24 h, higher = more signal, called active from +8 up or from −8 down.
As to `Cc1ccc(S[C@]2(C(=O)NC(C)C)CC(=O)N(C(C)C)[C@@H]2c2ccc(CO)cc2I)cc1`, the z-score was -0.471 (inactive). On to `C=C(/C(=C/C[C@@H](OC(C)=O)c1ccc(CO)o1)c1cc(C(=O)OC)ccc1OC)C(C)C`, for which the z-score was 0.4 (inactive). On to `COc1ccc(CCNC(=O)[C@@]2(Cc3ccccc3I)c3ccccc3C(=O)N(Cc3ccccc3Cl)[C@H]2c2ccc(CO)cc2)cc1`, for which the z-score is -0.377 (inactive). Regarding `COCCCNC(=O)[C@@]1(Sc2ccc(C)cc2)CC(=O)N(Cc2ccccc2Cl)[C@@H]1c1ccc(CO)cc1I`, the z-score was -1.07 (inactive).

Consider `COc1cc(C(O)C2C=CC3C(=O)N(Cc4ccccc4)C(=O)C3N2n2cnnc2)cc(OC)c1OC` (stereo not given), for which the z-score was -1.27 (inactive). On to `[N-]=[N+]=Nc1ccccc1C[C@]1(C(=O)NCc2ccccc2)COC(c2ccc(OCCCO)cc2)=N1`, for which the z-score was 2.15 (inactive). For the compound `Cc1ccc(S[C@]2(C(=O)NCc3ccccc3)CC(=O)N(Cc3cc(C(F)(F)F)cc(C(F)(F)F)c3)[C@@H]2c2ccc(CO)cc2I)cc1`, the z-score was -0.741 (inactive). As for `COc1cc2c(cc1OC)CN(C(=O)[C@@H]1[C@H]3C(=O)O[C@H](c4ccccc4)[C@H](c4ccccc4)N3[C@H](c3ccc(O)cc3)[C@@]13C(=O)Nc1ccc(C#CCCO)cc13)CC2`, the z-score was 1.66 (inactive). Still for that read-out and setting: in the case of `Cc1ccccc1C(O)C1C=CC2C(=O)NC(=O)C2N1Nc1ccc(Cl)cc1Cl` (stereo not given) it was 0.251 (inactive); in that of `C=CCC(OC(C)=O)[C@@H]1[C@@H](N(Cc2ccc(-c3cccc(C(F)(F)F)c3)o2)C(=O)c2ccc(C)cc2)c2cc(OCCCO)ccc2N1C(=O)Cc1ccc(OC)cc1` (stereo not given in full), 0.74 (inactive); in that of `COc1ccc([Si](C)(C)[C@@H]2[C@@H](CC(=O)N3Cc4ccccc4C[C@H]3CO)O[C@]3(C(=O)N(Cc4ccc(N5CCC5=O)cc4)c4ccccc43)[C@H]2C)cc1`, 2.01 (inactive). As to `Cc1ccc(S[C@]2(C(=O)NC(C)C)CC(=O)N(Cc3ccccc3Cl)[C@@H]2c2ccc(CO)cc2)cc1`, the z-score is 0.343 (inactive). As for `CCOC(=O)C[C@H]1[C@H](OC(=O)c2ccc(-c3ccccc3)cc2)[C@@H](NC(=O)CC(C)C)c2cc(OCCCO)ccc2N1C(=O)c1ccccc1`, the z-score was 0.964 (inactive).

Regarding `C=C(C(=O)CC[C@H](OC(=O)c1ccccc1-c1ccccc1C(=O)O)c1ccccc1OCCO)C(C)C`, the z-score was -0.0722 (inactive). The same measure, in the same setting: to `COCCOC(=O)N1C(=O)[C@@]2(c3cc(C#CC4=CCCCC4)ccc31)[C@H](c1ccc(O)cc1)N1[C@H](c3ccccc3)[C@H](c3ccccc3)OC(=O)[C@H]1[C@@H]2C(=O)NC[C@H](O)c1ccccc1` belongs 1.94 (inactive); to `NC(=O)[C@H]1[C@@H]2C(=O)O[C@@H](c3ccccc3)[C@@H](c3ccccc3)N2[C@@H](c2ccc(O)cc2)[C@]12C(=O)Nc1ccc(C#CC3=CCCCC3)cc12`, 1.76 (inactive); to `CC1CC/C=C\[C@H]2OC34C=CCN(C(C)(C)C)C(=O)[C@H]3N(C(CO)C(C)C)C(=O)[C@@H]4C2C(=O)O1` (stereo not given in full), -0.472 (inactive).

For `O=C(NCCN1CCOCC1)[C@@H]1c2ccccc2C(=O)N(Cc2ccccc2)[C@H]1c1ccc(CO)cc1`, the z-score is 0.496 (inactive).

In the case of `CC(C)CCC[C@@H](C)[C@H]1CC[C@@]2(C)C3=C(CC[C@]12C)[C@@]1(C)CC[C@H](OC(=O)c2ccccc2)C(C)(C)C1CC3` (stereo not given in full), the z-score is -1.61 (inactive). As to `C[C@]1(C(=O)O)c2ccccc2C(=O)N(Cc2ccc(OC(F)(F)F)cc2)[C@H]1c1ccc(CO)cc1`, the z-score is -0.475 (inactive). Turning to `C=CCNC(=O)[C@H]1[C@@H]2C(=O)O[C@@H](c3ccccc3)[C@@H](c3ccccc3)N2[C@@H](c2ccc(O)cc2)[C@]12C(=O)N(C(=O)OCCOC)c1ccc(C#CCC(C(=O)OC)C(=O)OC)cc12`, the z-score was 2.19 (inactive). As for `CCCNC(=O)[C@@]1(Sc2ccc(C)cc2)CC(=O)N(C(C)C)[C@@H]1c1ccc(CO)cc1I`, the z-score is 0.29 (inactive). Turning to `COc1ccc([Si](C)(C)[C@H]2[C@H](CCO)O[C@@]3(C(=O)N(Cc4ccccc4)c4ccc(N5CCOC5=O)cc43)[C@@H]2C)cc1`, the z-score was 4.25 (inactive).

Consider `C=CC1c2cc(O)c(OC)cc2CCN1Cc1ccc([N+](=O)[O-])o1` (stereo not given), for which the z-score was 1.11 (inactive). For `CCCCC(=O)N(CCN1CCOCC1)[C@@H]1CC(C(=O)NCCO)=C[C@H](Oc2c(I)cc(CO)cc2OC)[C@H]1O`, the z-score was 0.615 (inactive). The same measure, in the same setting: to `C=C[C@@H](C)[C@@H](OC(=O)Nc1ccc(SC)cc1)c1ccc(OCCO)cc1` belongs 0.296 (inactive); to `CC(C)C[C@@H]1NC(=O)CNC(=O)[C@@]23C(=O)N[C@@H](Cc4ccccc4)C2[C@H](C)[C@@]2(C)O[C@H]2C3/C=C/C/C=C\CNC1=O` (stereo not given in full), 0.0082 (inactive).

Turning to `Cc1c(NC(=O)/C(C#N)=C/c2ccccc2Cl)c(=O)n(-c2ccccc2)n1C`, the z-score is -0.688 (inactive).

For the compound `COCCCNC(=O)[C@@]1(c2ccc([N+](=O)[O-])cc2)CC(=O)N(C(C)C)[C@@H]1c1ccc(CO)cc1`, the z-score is -0.203 (inactive).
